Experimental data taken from PubChem BioAssay.
Where “and” joins values, the source holds several entries; their conditions need not be identical. Identical values can stand only once. Some structures have more than one record in an assay (separate samples or runs), and their calls can disagree. Calls of active or inactive are those of the source. Unless noted, no stated cut-off is given here; in the data, active means inhibition above about 44%; inactive means the rest.

Assays:
[1] = target: Nuclear receptor coactivator 3 (Homo sapiens) (UniProt Q9Y6Q9); experiment: SRC3 coactivator transcriptional activity inhibitors, confirmation, cell-based, luminescence, quadruplicate (AID 588792;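 active means mean inhibition over 43.08%, the solvent-only control mean plus 3 SD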;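 further: 0% = DMSO treated cells and 100% = gossypol at 36 µM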); conditions: HEK293 GAL4-SRC3 luciferase reporter, at 3.6 µM, stronger effect = higher value
[2] = test system: transactivating tegument protein VP16 (Human herpesvirus 1), Gal4-VP16 luciferase reporter; experiment: VP16 transactivation inhibitors, counter-screen for SRC3 inhibitor project, cell-based, luminescence, high throughput (AID 588794; in the data active means inhibition above about 30%); conditions: mammalian cells, VP16-driven luciferase reporter luminescence; at 3.6 µM; stronger effect = higher value
[3] = target: Nuclear receptor coactivator 1 (Homo sapiens) (UniProt Q15788); experiment: SRC1 coactivator transcriptional activity inhibitors, confirmation, cell-based, luminescence, quadruplicate (AID 588820;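 active means mean inhibition above 46.68%, the untreated control wells mean plus 3 SD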;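 further: 0% = DMSO wells and 100% = gossypol 36 µM treated wells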); conditions: HEK293 GAL4-SRC1 luciferase reporter, at 3.6 µM, stronger effect = higher value
[4] = VP16 transactivation inhibitors, counter-screen for SRC1 inhibitor project, cell-based, luminescence, high throughput (AID 588824; in the data active means inhibition above about 25%); conditions: cell-based VP16 transactivation luciferase luminescence; at 3.6 µM; stronger effect = higher value
[5] = StAR promoter reporter inhibitors, counter-screen for LRH-1 inverse agonist project, cell-based, luminescence, high throughput (AID 651611; in the data active means inhibition above about 28%); conditions: StAR promoter luciferase reporter counterscreen, at 3.6 µM, stronger effect = higher value
[6] = target: Nuclear receptor subfamily 5 group A member 2 (Homo sapiens) (UniProt O00482); experiment: LRH-1 (NR5A2) inverse agonists, retest, confirmation, cell-based, luminescence (AID 651613; in the data active means inhibition above about 42%;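 further: HEK293T cells co-transfected with LRH-1 and StAR promoter luciferase reporter; 0% = vehicle wells and 100% = parental cells lacking receptor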); conditions: cell-based LRH-1 luciferase reporter, inverse agonism; at 3.6 µM; stronger effect = higher value
[7] = target: Steroidogenic factor 1 (Homo sapiens) (UniProt Q13285); experiment: SF1 (NR5A1) inverse agonists, counter-screen for LRH-1 inverse agonist project, cell-based, luminescence, high throughput (AID 651614); conditions: cell-based SF1 luciferase reporter, at 3.6 µM, stronger effect = higher value;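 further: cells cotransfected with StAR promoter reporter and SF1 expression vector; 0% = vehicle on cells with receptor and 100% = vehicle on cells lacking receptor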
[8] = VP16 transactivation reporter inhibitors, counter-screen for LRH-1 inverse agonist project, cell-based, luminescence, high throughput (AID 651615; in the data active means inhibition above about 33%); conditions: Gal4-VP16 luciferase reporter cells, at 3.6 µM, stronger effect = higher value

Measured: inhibition

Nuclear receptor subfamily 5 group A member 2 (Homo sapiens), sequence (O00482 whole entry, looked up): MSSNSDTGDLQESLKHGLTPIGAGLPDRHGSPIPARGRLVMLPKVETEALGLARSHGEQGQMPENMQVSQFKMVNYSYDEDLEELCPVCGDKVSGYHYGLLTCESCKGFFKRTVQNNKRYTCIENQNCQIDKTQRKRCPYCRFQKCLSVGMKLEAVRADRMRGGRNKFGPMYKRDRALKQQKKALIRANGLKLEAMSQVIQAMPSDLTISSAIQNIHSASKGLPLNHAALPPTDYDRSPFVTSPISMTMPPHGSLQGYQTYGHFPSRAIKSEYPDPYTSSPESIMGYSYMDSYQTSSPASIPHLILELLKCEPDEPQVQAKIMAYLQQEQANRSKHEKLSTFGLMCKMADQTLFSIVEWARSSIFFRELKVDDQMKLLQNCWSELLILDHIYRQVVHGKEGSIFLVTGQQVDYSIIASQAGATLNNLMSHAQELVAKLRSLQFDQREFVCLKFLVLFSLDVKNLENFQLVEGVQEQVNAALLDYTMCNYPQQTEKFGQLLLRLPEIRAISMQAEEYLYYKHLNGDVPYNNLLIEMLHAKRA
Nuclear receptor coactivator 1 (Homo sapiens), sequence (Q15788 whole entry, looked up, the tested form may be a part): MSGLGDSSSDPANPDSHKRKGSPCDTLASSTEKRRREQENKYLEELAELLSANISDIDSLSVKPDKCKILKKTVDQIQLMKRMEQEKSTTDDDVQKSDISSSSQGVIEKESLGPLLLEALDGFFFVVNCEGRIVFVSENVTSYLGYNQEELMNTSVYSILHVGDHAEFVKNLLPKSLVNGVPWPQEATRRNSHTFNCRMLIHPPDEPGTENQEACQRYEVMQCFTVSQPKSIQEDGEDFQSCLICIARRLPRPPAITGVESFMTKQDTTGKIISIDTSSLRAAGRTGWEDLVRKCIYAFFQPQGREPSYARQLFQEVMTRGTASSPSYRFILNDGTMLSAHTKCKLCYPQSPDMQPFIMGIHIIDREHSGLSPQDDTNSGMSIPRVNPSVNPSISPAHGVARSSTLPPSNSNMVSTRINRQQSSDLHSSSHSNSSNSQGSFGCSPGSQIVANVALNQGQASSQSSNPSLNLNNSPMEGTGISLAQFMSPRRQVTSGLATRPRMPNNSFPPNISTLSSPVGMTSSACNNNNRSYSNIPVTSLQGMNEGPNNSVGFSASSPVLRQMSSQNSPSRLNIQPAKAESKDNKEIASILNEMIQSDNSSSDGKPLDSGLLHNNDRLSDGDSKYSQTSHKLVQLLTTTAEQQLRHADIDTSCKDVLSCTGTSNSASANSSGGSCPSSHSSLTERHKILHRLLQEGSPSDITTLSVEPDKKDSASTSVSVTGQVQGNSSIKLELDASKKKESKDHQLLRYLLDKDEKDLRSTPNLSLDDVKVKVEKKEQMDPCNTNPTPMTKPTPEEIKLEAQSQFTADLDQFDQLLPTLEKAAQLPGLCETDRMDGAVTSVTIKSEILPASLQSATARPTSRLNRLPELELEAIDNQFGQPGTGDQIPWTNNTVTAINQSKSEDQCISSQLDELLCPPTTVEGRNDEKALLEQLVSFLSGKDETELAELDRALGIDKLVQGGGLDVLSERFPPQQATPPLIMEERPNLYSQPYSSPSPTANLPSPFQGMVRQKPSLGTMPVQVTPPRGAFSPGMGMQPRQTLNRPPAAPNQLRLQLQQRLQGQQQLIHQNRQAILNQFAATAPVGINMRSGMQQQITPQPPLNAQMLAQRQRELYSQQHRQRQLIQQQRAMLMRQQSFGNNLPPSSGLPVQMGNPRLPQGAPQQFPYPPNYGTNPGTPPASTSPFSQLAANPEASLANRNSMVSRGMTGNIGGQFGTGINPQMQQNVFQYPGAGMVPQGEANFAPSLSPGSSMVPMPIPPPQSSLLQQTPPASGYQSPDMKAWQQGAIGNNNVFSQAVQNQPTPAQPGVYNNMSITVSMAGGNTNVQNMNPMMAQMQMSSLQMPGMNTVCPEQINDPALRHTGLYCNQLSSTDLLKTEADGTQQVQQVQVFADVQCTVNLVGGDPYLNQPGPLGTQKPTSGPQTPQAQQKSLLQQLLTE
Steroidogenic factor 1 (Homo sapiens), sequence (Q13285 whole entry, looked up, the tested form may be a part): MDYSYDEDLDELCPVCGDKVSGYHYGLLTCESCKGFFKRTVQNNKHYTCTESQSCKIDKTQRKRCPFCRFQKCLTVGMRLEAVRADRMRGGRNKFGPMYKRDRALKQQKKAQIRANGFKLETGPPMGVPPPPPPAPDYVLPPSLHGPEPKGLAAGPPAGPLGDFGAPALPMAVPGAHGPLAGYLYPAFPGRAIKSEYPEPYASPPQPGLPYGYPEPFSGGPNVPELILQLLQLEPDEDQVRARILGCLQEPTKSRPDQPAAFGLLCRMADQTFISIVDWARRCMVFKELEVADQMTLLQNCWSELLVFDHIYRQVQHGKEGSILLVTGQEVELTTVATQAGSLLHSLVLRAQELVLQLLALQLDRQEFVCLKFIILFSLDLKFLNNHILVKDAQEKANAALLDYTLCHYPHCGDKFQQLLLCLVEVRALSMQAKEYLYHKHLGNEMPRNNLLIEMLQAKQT
Nuclear receptor coactivator 3 (Homo sapiens), sequence (Q9Y6Q9 whole entry, looked up, the tested form may be a part): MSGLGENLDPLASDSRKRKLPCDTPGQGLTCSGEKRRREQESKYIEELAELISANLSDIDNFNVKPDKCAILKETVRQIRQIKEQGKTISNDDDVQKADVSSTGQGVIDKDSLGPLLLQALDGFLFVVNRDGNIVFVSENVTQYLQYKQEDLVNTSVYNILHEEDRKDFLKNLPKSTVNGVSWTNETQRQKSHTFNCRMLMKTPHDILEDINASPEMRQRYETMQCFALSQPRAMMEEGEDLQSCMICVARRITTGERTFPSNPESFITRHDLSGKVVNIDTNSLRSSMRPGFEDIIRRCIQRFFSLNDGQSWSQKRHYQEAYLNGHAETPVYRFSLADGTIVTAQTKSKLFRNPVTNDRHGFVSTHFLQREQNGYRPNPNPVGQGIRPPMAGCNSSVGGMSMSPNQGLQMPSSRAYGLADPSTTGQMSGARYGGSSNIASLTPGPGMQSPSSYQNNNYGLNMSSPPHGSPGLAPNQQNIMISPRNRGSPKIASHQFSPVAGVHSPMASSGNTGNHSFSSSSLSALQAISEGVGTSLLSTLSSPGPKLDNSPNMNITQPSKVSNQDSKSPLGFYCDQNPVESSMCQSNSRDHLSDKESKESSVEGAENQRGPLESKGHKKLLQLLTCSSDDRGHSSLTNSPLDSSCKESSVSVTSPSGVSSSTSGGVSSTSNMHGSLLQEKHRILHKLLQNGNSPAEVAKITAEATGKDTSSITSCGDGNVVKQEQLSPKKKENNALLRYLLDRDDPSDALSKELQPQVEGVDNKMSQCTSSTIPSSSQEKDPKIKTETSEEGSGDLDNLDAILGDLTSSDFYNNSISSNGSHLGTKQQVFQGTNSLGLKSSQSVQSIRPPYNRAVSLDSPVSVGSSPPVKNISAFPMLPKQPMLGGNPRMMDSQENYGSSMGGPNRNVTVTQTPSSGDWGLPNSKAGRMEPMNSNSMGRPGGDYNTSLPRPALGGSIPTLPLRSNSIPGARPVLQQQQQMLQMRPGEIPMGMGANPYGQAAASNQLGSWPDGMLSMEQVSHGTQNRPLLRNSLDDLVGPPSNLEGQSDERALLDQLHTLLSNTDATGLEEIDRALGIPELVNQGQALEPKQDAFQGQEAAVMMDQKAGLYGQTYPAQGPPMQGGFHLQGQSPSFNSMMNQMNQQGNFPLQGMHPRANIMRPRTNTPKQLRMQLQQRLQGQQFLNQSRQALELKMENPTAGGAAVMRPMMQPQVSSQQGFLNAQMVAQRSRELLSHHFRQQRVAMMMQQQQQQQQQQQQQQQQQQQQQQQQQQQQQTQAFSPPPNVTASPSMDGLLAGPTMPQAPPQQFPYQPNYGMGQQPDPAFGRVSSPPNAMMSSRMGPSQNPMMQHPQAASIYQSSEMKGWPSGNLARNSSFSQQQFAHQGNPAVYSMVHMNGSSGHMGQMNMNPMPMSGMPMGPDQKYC

CN(C)c1cc[n+](CC(=O)c2ccc(-c3ccccc3)cc2)cc1
active: [2] 57.6% | [4] 66.5% | [5] 43.8% | [6] 82.3% | [7] 71.8% | [8] 67.9%
inactive: [1] 35.6% | [3] 35%

CC[n+]1ccc(/C=C/c2c[nH]c3ccccc23)cc1
active: [4] 25.5% | [6] 65% | [7] 55.9% | [8] 60.8%
inactive: [1] 8.39% | [2] 22.7% | [3] -16.8% | [5] 18%

Cc1ccc(/C=C/c2ccc(N(C)C)cc2)[n+](C)c1
active: [2] 56% | [4] 50.1% | [5] 41.5% | [6] 78.5% | [7] 73% | [8] 67.4%
inactive: [1] 36.3% | [3] 11.4%

O=C(NCc1ccccc1)c1cccc(NC(=O)c2ccco2)c1
inactive: [1] 18.4% | [3] 26.9%
active: [2] 50.7% | [4] 48.9% | [5] 35.5% | [6] 51.6% | [7] 51.1% | [8] 68.5%

CC[n+]1c(/C=C2\Sc3ccccc3N2C)ccc2cccc(C)c21
inactive: [3] 36.2%
active: [1] 47.9% | [2] 68% | [4] 79.5% | [5] 76.7% | [6] 109% | [7] 91.6% | [8] 87%

Cc1c(C)c2cccnc2c2ncccc12
active: [1] 88.2% | [2] 65.7% | [3] 72.8% | [4] 65.7% | [5] 89.9% | [6] 108% | [7] 91.9% | [8] 64.1%

CN(C)c1ncnc2c1nnn2C1OC(CO)C(O)C1O (stereo not drawn)
inactive: [3] 29.6%
active: [1] 82.7% | [2] 81.1% | [4] 81% | [5] 91.3% | [6] 105% | [7] 93.5% | [8] 88.8%

CCC[N+]1(CC#CCC(c2ccccc2)c2ccccc2)CCCCC1
inactive: [1] 28.8% | [3] 21.4% | [5] 24.2%
active: [2] 40.3% | [4] 53.2% | [6] 104% | [7] 67.9% | [8] 73.6%

COc1cccc(Cn2c(NCc3cccnc3)nc3c2c(=O)n(C)c(=O)n3C)c1
active: [1] 50.8% | [2] 41.3% | [3] 58.1% | [4] 38% | [5] 59.4% | [6] 55.5% | [7] 50.3% | [8] 62.8%

CCOC(=O)c1cc2c(=Cc3ccc(N(C)C)cc3)c3ccccc3n2[n+]1C
active: [1] 46.2% | [2] 63.4% | [4] 59.5% | [5] 49.3% | [6] 105% | [7] 85.7% | [8] 90.4%
inactive: [3] 22.9%

CCCCC(=O)NC(c1ccccc1Cl)c1ccc2cccnc2c1O (stereo not drawn)
active: [2] 32.7% | [4] 50.9% | [5] 74.1% | [6] 76.5% | [7] 80.8% | [8] 74.4%
inactive: [1] 26.3% | [3] 41%

Cc1nn(Cc2ccc(C(=O)Nc3nccs3)cc2)c(C)c1Cl
active: [2] 45.6% | [4] 43.8% | [5] 46.8% | [6] 62.3% | [7] 67% | [8] 64.6%
inactive: [1] 21.7% | [3] 17.9%

Cn1cc(/C=C/c2cc[n+](C)cc2)c2cc(Cl)ccc21
inactive: [1] 21.6% | [3] 21.5%
active: [2] 43.1% | [4] 38.8% | [5] 47.9% | [6] 81.2% | [7] 78.8% | [8] 73.9%

CCN(CC)CCn1c2ccccc2c2cnc(N)c(C#N)c21
active: [2] 35.2% | [4] 50.6% | [5] 35.7% | [6] 65.8% | [7] 57.4% | [8] 74.8%
inactive: [1] 5.22% | [3] 30.1%

c1ccc(-c2ccc(-c3nc(-c4ccccn4)no3)cc2)cc1
active: [1] 43.5% | [2] 35.9% | [4] 39.4% | [5] 42.4% | [7] 54.8% | [8] 30.9%
inactive: [3] -28.2% | [6] 13.6%

N=c1c2c(n(Cc3cccc(Cl)c3)c3c1CCC3)CCCC2
active: [2] 65.2% | [4] 73.9% | [5] 53.3% | [6] 108% | [7] 83.8% | [8] 85.4%
inactive: [1] 42.1% | [3] 40.5%

CCOc1cc(/C=C2\CN(CC)C/C(=C\c3ccc(O)c(OCC)c3)C2=O)ccc1O
inactive: [3] 4.46%
active: [1] 65.4% | [2] 62.4% | [4] 51.8% | [5] 47.3% | [6] 91.2% | [7] 87.2% | [8] 82.6%

CC1(C)N=C(N)N=C(N)N1CCCCc1ccccc1
inactive: [2] 24.4% | [7] 38.2%
active: [1] 45.9% | [3] 56.8% | [4] 30.3% | [5] 61.4% | [6] 48.8% | [8] 35.7%

CCCCCCCCCn1c2c(c(=N)c3c1CCC3)CCCC2
active: [1] 87.2% | [2] 90.4% | [3] 65.6% | [4] 85.3% | [5] 83.7% | [6] 111% | [7] 95.6% | [8] 94.6%

O=C1NC(=O)C(c2ccc(F)cc2)N1 (stereo not drawn)
inactive: [1] 3.02% | [2] -3.31% | [3] -2.47% | [4] -5.94% | [5] 11% | [6] 8.89% | [7] 2.89% | [8] 4.11%

Cc1ccc(-c2cn(-c3ccccc3)c3[n+]2CCCS3)cc1
active: [6] 80.1% and 61.7% | [7] 61.2% and 59.6% | [8] 64.2% and 56.1%
inactive: [1] 1.67% | [2] 27.5% | [3] 9.91% | [4] 19.5% | [5] 24.4% and 12.1%

O=C(N/N=C/c1ccc[nH]1)c1ccc(COc2cccc3cccnc23)cc1
inactive: [3] 0.58%
active: [1] 83% | [2] 71.8% | [4] 66.5% | [5] 86% | [6] 109% | [7] 96.3% | [8] 88.4%

N=c1c2c(n(Cc3ccc(Cl)c(Cl)c3)c3c1CCC3)CCCC2
active: [1] 44.7% | [2] 74.8% | [3] 62.8% | [4] 74.8% | [5] 61.2% | [6] 109% | [7] 84.6% | [8] 90.7%

CC(=NNC(=S)Nc1ccccc1)c1ccccn1
active: [2] 70.5% | [4] 67.8% | [5] 78.3% | [6] 101% | [7] 90% | [8] 85.6%
inactive: [1] 41% | [3] -15.4%

NC(=S)NN=Cc1cc(-c2cccc(N)c2)ccn1
active: [1] 77.3% | [2] 53% | [3] 64.1% | [4] 52.2% | [5] 75.3% | [6] 93.6% | [7] 88% | [8] 72.4%

CCN1/C(=C/c2ccc3cccc(C)c3[n+]2CC)Sc2ccccc21
inactive: [1] 35.1% | [3] 26%
active: [2] 63.3% | [4] 71.4% | [5] 57% | [6] 105% | [7] 77% | [8] 80.5%

Cc1ccc(O)c(N=Nc2nccs2)c1
active: [1] 65.3% | [2] 57% | [4] 55.5% | [5] 79.3% | [6] 97.6% | [7] 78.5% | [8] 62.3%
inactive: [3] 36%

COC(=O)c1cc(O)cc(OC)c1Oc1cc(C)cc(O)c1C(=O)O
active: [2] 62.9% | [3] 54.2% | [4] 60.2% | [5] 56.5% | [6] 73% | [7] 66.9% | [8] 65.5%
inactive: [1] 13.8%

Cc1cccc(-n2c(N)c(-c3nc4ccccc4n3C)c3nc4ccccc4nc32)c1
inactive: [1] -11.4% | [2] -15% | [3] -14.8% | [4] -15.4% | [5] 8.3% | [6] -11.5% | [7] 10.3% | [8] 1.82%

Cc1ccc2[nH]c3nc(N/N=C/c4cccc(O)c4)nnc3c2c1
inactive: [1] 35.7% | [3] 27.8%
active: [2] 54.6% | [4] 48.2% | [5] 51% | [6] 65.6% | [7] 63.6% | [8] 69.8%

Cc1ccc(S(=O)(=O)/N=C2\C=C(Nc3ccc(O)cc3)C(=O)c3ccccc32)cc1
active: [1] 91.8% | [2] 83.1% | [3] 71.1% | [4] 86.3% | [5] 90.3% | [6] 106% | [7] 94.6% | [8] 96%

COC(=O)C1=C(CN2CCCc3ccccc32)NC(=O)NC1c1ccc(F)cc1 (stereo not drawn)
inactive: [6] 17% | [8] 4.51%
active: [1] 65.7% | [2] 32.3% | [3] 60% | [4] 34.7% | [5] 71.5% | [7] 63.3%

COc1ccc2[nH]c3c(C)c4ccncc4c(C)c3c2c1
active: [2] 53.7% | [4] 52.5% | [5] 60.9% | [6] 67.1% | [7] 68.7% | [8] 72.1%
inactive: [1] -29% | [3] 24.4%

Cc1ccc2ccc3ccc(C)nc3c2n1
inactive: [1] 42.1% | [3] 44.8%
active: [2] 70.6% | [4] 68.2% | [5] 77.2% | [6] 85.8% | [7] 87.4% | [8] 68.9%

c1ccc2cc3c(NCCN4CCOCC4)ccnc3cc2c1
active: [2] 44.7% | [4] 45.4% | [5] 35.6% | [6] 83.1% | [7] 55.6% | [8] 55.8%
inactive: [1] 22.8% | [3] 38.6%

COc1ccccc1-n1c(-c2ccccc2)c[n+]2c1CCc1ccccc1-2
inactive: [3] 39.1% and 29.1%
active: [2] 72.8% and 57.1% | [4] 73.8% and 53.7% | [5] 58.2% and 36.6% | [6] 96.8% and 84.2% | [7] 84.2% and 76% | [8] 83.9% and 70.9%
47.9% (active) and 39.9% (inactive): [1]
